Structures are written as SMILES. Active and inactive are the calls of the source. The rule behind the calls is not given here.

One assay deals with L-lactate dehydrogenase (Plasmodium falciparum (isolate CDC / Honduras)) (UniProt Q27743). The experiment in a line: PfLDH activity inhibition – cell lysate, 3D7 strain, counter-screen for P. falciparum growth inhibition project (AID 2304).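 Note: 0% = vehicle and 100% = reference inhibitor.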 The settings on record: P. falciparum 3D7 crude extract, LDH APAD/NBT absorbance; at 2 µM; active compounds read high.
Chain of L-lactate dehydrogenase (Plasmodium falciparum (isolate CDC / Honduras)) (Q27743 whole entry, looked up): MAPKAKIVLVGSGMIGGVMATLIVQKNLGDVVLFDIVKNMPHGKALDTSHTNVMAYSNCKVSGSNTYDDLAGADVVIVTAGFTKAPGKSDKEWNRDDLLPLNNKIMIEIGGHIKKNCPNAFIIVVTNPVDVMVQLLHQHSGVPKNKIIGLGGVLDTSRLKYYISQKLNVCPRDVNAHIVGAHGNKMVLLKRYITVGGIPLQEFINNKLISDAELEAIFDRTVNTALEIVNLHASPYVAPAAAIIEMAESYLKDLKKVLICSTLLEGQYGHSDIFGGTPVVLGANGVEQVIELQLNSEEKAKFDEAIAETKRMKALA
For orientation: inhibition means the relative decrease from the control value, in per cent. As to `CCN1CCC(N(Cc2ccc(-c3ccc(C(F)(F)F)cc3)cc2)C(=O)Cn2c(CCc3cccc(F)c3F)cc(=O)c3c2CCC3)CC1`, the inhibition was -1% (inactive).

Regarding `Cc1cc(=O)c2cc(Oc3cccc(OC(F)(F)F)c3)ccc2[nH]1`, the inhibition is 2% (inactive).

Consider `COc1ccc(CCn2c(=N)c(C(=O)NC3CCCC3)cc3c(=O)n4ccccc4nc32)cc1`, for which the inhibition is 1% (inactive).

With `COc1cc(CCON2C(N)=NC(N)=NC2(C)C)cc(OC)c1OC`, the inhibition is -1% (inactive).

On to `CSC1=NC(=Nc2ccccc2C)C2(CCC(C(C)(C)C)CC2)N1c1ccccc1Cl` (stereo not given), for which the inhibition is 4% (inactive).

For the compound `COc1ccc(-c2cnc3ccc(NCc4ccc(F)cc4)nn23)cc1OC`, the inhibition is -2% (inactive).

`CNC(=O)c1cnc(Nc2ccc(N3CCN(C)CC3)c(C)c2)nc1NC`: the inhibition was -1% (inactive).

Take `CCNc1cc(C)nc(Nc2ccccc2)n1`: the inhibition is -1% (inactive).

For the compound `Oc1cc(Nc2ccnc3ccc(I)cc23)c(F)cc1Cl`, the inhibition was 0% (inactive).

Turning to `c1ccc(-c2cccnn2)cc1`, the inhibition is 0% (inactive).

In the case of `CC(C)C[C@H](Nc1ccnc(NCC2CCCCC2)n1)C(=O)NCCc1ccccc1`, the inhibition is 0% (inactive).

Turning to `COc1ccc(CNc2ncc(-c3ccsc3)c(-c3nccs3)n2)cc1OC`, the inhibition is -1% (inactive).

`O=C(CCc1cnc[nH]1)Nc1cccc(-c2ccc(-c3nc4ccccc4[nH]3)s2)c1`: the inhibition is 0% (inactive).

In the case of `CCc1cc2c(=O)c(-c3nc(C)cs3)c([C@H](N)Cc3ccc(O)cc3)oc2cc1O`, the inhibition is 1% (inactive).

Consider `O=C(Nc1ccccc1)N(Cc1ccccc1-c1cccc(CNCCc2ccccc2)c1)C1CCN(Cc2ccccc2)CC1`, for which the inhibition is 4% (inactive).

For `Cc1cccc2c(N=NC(=S)N(C)C)c(O)[nH]c12`, the inhibition is -5% (inactive).

Regarding `COc1cc(OC)cc(-c2nc3c(C#N)c(OCCN(C)C)ccc3[nH]2)c1`, the inhibition is -3% (inactive).

Consider `c1cc(-c2ccc(CNC3CC3)cc2)cc(-c2nc3ccccc3[nH]2)c1`, for which the inhibition is 1% (inactive).

Consider `O=C(Nc1ccccc1)OCCOc1ccc(CC2SC(=O)NC2=O)cc1` (stereo not given), for which the inhibition is -3% (inactive).

Turning to `O=C(C=CC(=O)N1CCCCC1)NCc1ccccc1`, the inhibition was -2% (inactive).

For the compound `CCNc1cc(C(=O)N[C@@H](Cc2ccccc2)[C@H](O)CNCCc2ccccc2)cc(N2CCCCS2(=O)=O)c1`, the inhibition is 7% (inactive).

As for `O=C(Nc1ccc(-c2cccc(-c3nc4ccc(C(F)(F)F)cc4[nH]3)c2)cc1)c1csnn1`, the inhibition was -2% (inactive).

Consider `O=C(C=Cc1ccc(Cl)c(Cl)c1)NCCCCCN1CCCC(CCCNC(=O)[C@@H]2C[C@H]2c2ccccc2)C1` (stereo not given in full), for which the inhibition is -1% (inactive).

With `CNCCNCc1cccc(-c2ccc(-c3nc4ccccc4[nH]3)s2)c1`, the inhibition is 0% (inactive).

With `Fc1cc(Cl)ccc1Nc1ccnc2cc(I)ccc12`, the inhibition is -1% (inactive).

In the case of `CCOc1cc(C(=O)NC2CC(C)(C)NC(C)(C)C2)ccc1-c1nc2ccc(Cl)cc2[nH]1`, the inhibition was 4% (inactive).

As for `CC(=O)Nc1ccc(C(=O)Nc2cccc(-c3cccc(-c4nc5ccc(C(F)(F)F)cc5[nH]4)c3)c2)cn1`, the inhibition is -2% (inactive).

Consider `CCNc1cc(C(=O)N[C@@H](Cc2ccccc2)[C@H](O)CNC2CCCCC2)cc(N2CCCCS2(=O)=O)c1`, for which the inhibition is -4% (inactive).

Take `Cc1nc(Nc2ccncc2)cc(-c2ccncc2)n1`: the inhibition is -2% (inactive).

On to `Cc1cccc2[nH]c(-c3cccc(-c4ccc(NC(=O)Cc5ccccn5)cc4)c3)nc12`, for which the inhibition is 3% (inactive).

As to `Cc1ncc([N+](=O)[O-])n1CCOC(=O)NC(Nc1ccc(Br)cc1)C(Cl)(Cl)Cl` (stereo not given), the inhibition was 5% (inactive).

As to `CC(C)(C)C1CC(=O)C[C@@H]2C(=O)N(c3ccc(Br)cc3)C(=O)[C@H]12` (stereo not given in full), the inhibition was 1% (inactive).

Take `CC(C)CNCc1ccc(-c2cccc(CNC3CCN(Cc4ccccc4)CC3)c2)cc1`: the inhibition was -9% (inactive).

For `COC(=O)CCCCOc1c(OC)cc(Cc2cnc(N)nc2N)cc1OC`, the inhibition was -2% (inactive).

As to `Cc1nc(-c2ccc(-c3ccc(NC(=O)c4coc5ccc(N6C[C@@H](C)N(C)[C@@H](C)C6)cc45)cc3)c(C)c2)no1`, the inhibition was 1% (inactive).

As to `COC(=O)Cc1ccc(N)c2ccccc12`, the inhibition is -1% (inactive).

With `Oc1ccc(CCCNc2nc(NCc3cccc4ccccc34)nc(NC3CCNCC3)n2)cc1`, the inhibition is 1% (inactive).

For the compound `CCCCC(NCC)c1ccc(OCCOc2ccc(C(CCCC)NCC)cc2)cc1` (stereo not given), the inhibition was 3% (inactive).

Consider `CN1CCC(NCc2ccc(-c3ccc(C(F)(F)F)cc3)cc2)CC1`, for which the inhibition is 5% (inactive).

For the compound `CC(=O)Nc1ccc(CN2CCC(NC(=O)c3ccc(-c4cccc(C(F)(F)F)c4)s3)CC2)cc1`, the inhibition is -3% (inactive).

Test system in the next assay: not listed separately
The experiment in a line: inhibition of 3D7 malaria parasite growth – strain 3D7 (AID 2306).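 Note: 0% = DMSO wells and 100% = chloroquine plus artemisinin control wells.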 The settings on record: P. falciparum 3D7 erythrocytic growth, LDH absorbance, 72 h; at 2 µM; active compounds read high.
`CCN1CCC(N(Cc2ccc(-c3ccc(C(F)(F)F)cc3)cc2)C(=O)Cn2c(CCc3cccc(F)c3F)cc(=O)c3c2CCC3)CC1`: the growth inhibition is 89% (active).

On to `Cc1cc(=O)c2cc(Oc3cccc(OC(F)(F)F)c3)ccc2[nH]1`, for which the growth inhibition is 90% (active).

On to `COc1ccc(CCn2c(=N)c(C(=O)NC3CCCC3)cc3c(=O)n4ccccc4nc32)cc1`, for which the growth inhibition is 99% (active).

In the case of `COc1cc(CCON2C(N)=NC(N)=NC2(C)C)cc(OC)c1OC`, the growth inhibition is 93% (active).

On to `CSC1=NC(=Nc2ccccc2C)C2(CCC(C(C)(C)C)CC2)N1c1ccccc1Cl` (stereo not given), for which the growth inhibition was 96% (active).

`COc1ccc(-c2cnc3ccc(NCc4ccc(F)cc4)nn23)cc1OC`: the growth inhibition is 97% (active).

As for `CNC(=O)c1cnc(Nc2ccc(N3CCN(C)CC3)c(C)c2)nc1NC`, the growth inhibition was 97% (active).

As for `CCNc1cc(C)nc(Nc2ccccc2)n1`, the growth inhibition was 92% (active).

Turning to `Oc1cc(Nc2ccnc3ccc(I)cc23)c(F)cc1Cl`, the growth inhibition is 95% (active).

As for `c1ccc(-c2cccnn2)cc1`, the growth inhibition is 98% (active).

As to `CC(C)C[C@H](Nc1ccnc(NCC2CCCCC2)n1)C(=O)NCCc1ccccc1`, the growth inhibition was 88% (active).

In the case of `COc1ccc(CNc2ncc(-c3ccsc3)c(-c3nccs3)n2)cc1OC`, the growth inhibition is 86% (active).

As to `O=C(CCc1cnc[nH]1)Nc1cccc(-c2ccc(-c3nc4ccccc4[nH]3)s2)c1`, the growth inhibition was 92% (active).

For `CCc1cc2c(=O)c(-c3nc(C)cs3)c([C@H](N)Cc3ccc(O)cc3)oc2cc1O`, the growth inhibition was 101% (active).

Consider `O=C(Nc1ccccc1)N(Cc1ccccc1-c1cccc(CNCCc2ccccc2)c1)C1CCN(Cc2ccccc2)CC1`, for which the growth inhibition is 100% (active).

Take `Cc1cccc2c(N=NC(=S)N(C)C)c(O)[nH]c12`: the growth inhibition is 96% (active).

As for `COc1cc(OC)cc(-c2nc3c(C#N)c(OCCN(C)C)ccc3[nH]2)c1`, the growth inhibition was 99% (active).

For the compound `c1cc(-c2ccc(CNC3CC3)cc2)cc(-c2nc3ccccc3[nH]2)c1`, the growth inhibition was 96% (active).

On to `O=C(Nc1ccccc1)OCCOc1ccc(CC2SC(=O)NC2=O)cc1` (stereo not given), for which the growth inhibition was 100% (active).

As to `O=C(C=CC(=O)N1CCCCC1)NCc1ccccc1`, the growth inhibition is 100% (active).

Regarding `CCNc1cc(C(=O)N[C@@H](Cc2ccccc2)[C@H](O)CNCCc2ccccc2)cc(N2CCCCS2(=O)=O)c1`, the growth inhibition is 98% (active).

In the case of `O=C(Nc1ccc(-c2cccc(-c3nc4ccc(C(F)(F)F)cc4[nH]3)c2)cc1)c1csnn1`, the growth inhibition was 98% (active).

Regarding `O=C(C=Cc1ccc(Cl)c(Cl)c1)NCCCCCN1CCCC(CCCNC(=O)[C@@H]2C[C@H]2c2ccccc2)C1` (stereo not given in full), the growth inhibition was 85% (active).

For `CNCCNCc1cccc(-c2ccc(-c3nc4ccccc4[nH]3)s2)c1`, the growth inhibition was 99% (active).

As for `Fc1cc(Cl)ccc1Nc1ccnc2cc(I)ccc12`, the growth inhibition is 90% (active).

Regarding `CCOc1cc(C(=O)NC2CC(C)(C)NC(C)(C)C2)ccc1-c1nc2ccc(Cl)cc2[nH]1`, the growth inhibition was 100% (active).

As for `CC(=O)Nc1ccc(C(=O)Nc2cccc(-c3cccc(-c4nc5ccc(C(F)(F)F)cc5[nH]4)c3)c2)cn1`, the growth inhibition was 101% (active).

`CCNc1cc(C(=O)N[C@@H](Cc2ccccc2)[C@H](O)CNC2CCCCC2)cc(N2CCCCS2(=O)=O)c1`: the growth inhibition was 99% (active).

Consider `Cc1nc(Nc2ccncc2)cc(-c2ccncc2)n1`, for which the growth inhibition is 100% (active).

On to `Cc1cccc2[nH]c(-c3cccc(-c4ccc(NC(=O)Cc5ccccn5)cc4)c3)nc12`, for which the growth inhibition was 94% (active).

On to `Cc1ncc([N+](=O)[O-])n1CCOC(=O)NC(Nc1ccc(Br)cc1)C(Cl)(Cl)Cl` (stereo not given), for which the growth inhibition is 99% (active).

On to `CC(C)(C)C1CC(=O)C[C@@H]2C(=O)N(c3ccc(Br)cc3)C(=O)[C@H]12` (stereo not given in full), for which the growth inhibition is 94% (active).

For the compound `CC(C)CNCc1ccc(-c2cccc(CNC3CCN(Cc4ccccc4)CC3)c2)cc1`, the growth inhibition was 101% (active).

With `COC(=O)CCCCOc1c(OC)cc(Cc2cnc(N)nc2N)cc1OC`, the growth inhibition is 93% (active).

As for `Cc1nc(-c2ccc(-c3ccc(NC(=O)c4coc5ccc(N6C[C@@H](C)N(C)[C@@H](C)C6)cc45)cc3)c(C)c2)no1`, the growth inhibition is 96% (active).

Turning to `COC(=O)Cc1ccc(N)c2ccccc12`, the growth inhibition is 98% (active).

For `Oc1ccc(CCCNc2nc(NCc3cccc4ccccc34)nc(NC3CCNCC3)n2)cc1`, the growth inhibition was 91% (active).

As for `CCCCC(NCC)c1ccc(OCCOc2ccc(C(CCCC)NCC)cc2)cc1` (stereo not given), the growth inhibition is 101% (active).

As to `CN1CCC(NCc2ccc(-c3ccc(C(F)(F)F)cc3)cc2)CC1`, the growth inhibition is 99% (active).

In the case of `CC(=O)Nc1ccc(CN2CCC(NC(=O)c3ccc(-c4cccc(C(F)(F)F)c4)s3)CC2)cc1`, the growth inhibition is 100% (active).

The values above are taken from PubChem BioAssay.
